A selection: hits, their analogues and other compounds. The true share with any hit is near 2.3%.
Jurkat NFkB inh – lowers PMA/ionomycin-induced NF-kB signal in Jurkat cells; 0.53% of 330,000 active; inhibition, % at 4 µM; PMA/ionomycin-induced NF-kB luciferase reporter, luminescence; in the data active = inhibition above about 50%
EBV LMP1 NFkB – inhibitors of Epstein-Barr LMP1-induced NF-kappaB reporter. AID 504558. 0.69% of 350,000 active. inhibition, % at 12.5 µM. LMP1-induced NF-kappaB luciferase reporter cells, luminescence; in the data active = inhibition above about 41%; inconclusive = no clear call, values can overlap the other calls;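 note: 0% = neutral control wells and 100% = reference inhibitor control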
MITF TRPM1 inh – inhibitors of MITF-driven TRPM1 promoter in melanoma cells. inhibition, % at 12.5 µM. SK-MEL-5 TRPM1 promoter luciferase, 24 h. 0.83% of 330,000 active;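 active = mean inhibition across replicates of 60% or more, whatever share of single replicates reaches that level; inconclusive = some that reach 60%, reason not given; inactive = mean inhibition across replicates below 60%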
Shn3 3UTR inh – reduces Shn3 3'UTR luciferase signal in osteoblasts. Clone20 osteoblast Shn3 3'UTR firefly luciferase, 24 h. inhibition, % at 12.5 µM. 0.52% of 360,000 active;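 active = mean inhibition of at least 75% with every replicate also reaching 75%; inconclusive = mean inhibition at least 75% but some replicate below; inactive = mean inhibition below 75%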;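 note: 0% = median of neutral control wells and 100% = pilot-screen positive control compound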
697 NFkB inh – lowers PMA/ionomycin-induced NF-kB signal in 697 B cells; 697 B-cell NF-kB luciferase reporter, 16 h; inhibition, % at 4 µM; 0.33% of 330,000 active; AID 435022; in the data active = inhibition above about 35%
Gli-Sufu block – Gli-Sufu pathway antagonism; AID 588413; inhibition, % at 5 µM; 0.74% of 340,000 active; Sufu-KO-LIGHT fibroblasts, Gli luciferase reporter luminescence;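 active = inhibition above about 55%, limit read from the data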;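 note: 0% = DMSO-treated cells and 100% = wells with medium but no cells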
697 NFkB conf – lowers PMA/ionomycin-induced NF-kB signal in 697 B cells; shares compounds with 697 NFkB inh; 35% of 2,000 active; inhibition, % at 4 µM; AID 449746; 697 B-cell NF-kB luciferase, 16 h; in the data active = inhibition mostly above about 28%, no sharp cut-off; inactive = mostly below about 22%
* = called active by the depositor; ? = inconclusive; . = not tested or not shown.

SMILES	Jurkat NFkB inh	EBV LMP1 NFkB	MITF TRPM1 inh	Shn3 3UTR inh	697 NFkB inh	Gli-Sufu block	697 NFkB conf
Cn1c(SCc2cc(=O)[nH]c3ccccc23)nnc1-c1ccc(Br)cc1	4	-8	-5	-8	1	5	.
Cc1cc2cc(CN(CC3CCCO3)C(=O)c3cnccn3)c(=O)[nH]c2cc1C (stereo not drawn)	9	3	12	-56	36*	4	6
CC(C)(C)c1ccc(Cn2cnc(-c3ccc([N+](=O)[O-])cc3)c2)cc1	-42	-19	-46	11	-34	-20	.
CCCN1C(=O)c2ccc(C(=O)Nc3ccc4c(c3)OCO4)cc2C1=O	4	-8	-71	-28	36*	-12	-2
Cn1c(SCC(=O)Nc2cc(Cl)cc(Cl)c2)nnc1-c1ccc2nonc2c1	6	.	.	5	38*	-2	26
Cc1nc([N+](=O)[O-])c(Sc2nc3ccc([N+](=O)[O-])cc3[nH]2)n1Cc1ccccc1	5	2	-6	47	36*	-1	30*
CC(=O)Nc1cccc(C(=O)/C=C/c2ccc(/C=C/C(=O)c3cccc(NC(C)=O)c3)cc2)c1	13	.	.	.	-293	.	-46
Cc1ccc(S(=O)(=O)N2CCN(C(=O)COC(=O)COc3ccc(Cl)cc3C)CC2)c(C)c1	.	-3	-5	-32	.	3	.
OC(CNC1CCCCCC1)COc1cccc2ccccc12 (stereo not drawn)	8	13	-22	70	-18	46	.
Cc1ccc(C(=O)CSc2nnc(COc3cccc(C)c3)o2)cc1	-4	-3	5	-13	49*	6	57*
c1ccc2nc(-c3ccc(N4CCOCC4)cc3)ccc2c1	-67	66*	54	55	-348	-24	-291
COc1ccccc1/C=C/C=N/Nc1cccc(C(=O)O)c1	-113	-21	5	-23	-275	-53	-39
Cc1ccc(-c2cc3onc(-c4ccccc4)c3c(=O)n2C)cc1	-100	38	97*	-18	-346	-17	-385
NC(=O)CC(NC(=O)Cc1ccc(Cl)cc1)c1ccc(NCC2CC2)c([N+](=O)[O-])c1 (stereo not drawn)	31	18	-41	-13	11	-8	.
CCCCCCCc1nc2nc(C)c(Br)c(=O)n2[nH]1	-10	1	0	7	-23	-3	.
CN(C)C(=O)CSc1ccc(S(=O)(=O)N2CCOCC2)cn1	-7	-5	12	-9	11	-11	.
CCCCCCCCNC(=O)c1ccc(C)cc1	-25	.	.	.	80*	.	-8
Cc1ccc(C(=O)Oc2oc(-c3ccccc3)nc2C=Nc2ccc(N(C)C)cc2)cc1	-70	38	-3	-18	35*	-34	9
CCOc1ccc2c(c1)OC1(CCC(C)C1)CC2=O (stereo not drawn)	-1	5	4	11	-13	-27	.
CC(C)(C)OC(=O)C[C@@H]1C/C=C\C[C@H](CC(=O)NCCO)C(=O)N[C@@H](c2ccccc2)COC1=O	-3	3	-8	-18	7	-6	.
Cc1ccc(F)cc1NC(=O)CN1C(=O)NC2(CCCc3ccccc32)C1=O (stereo not drawn)	13	3	1	-4	-2	-2	.
CC(C)(C)C(=O)Nc1nc(-c2ccccc2)ns1	-104	-32	-44	-12	-228	-129	.
Cc1nc(N2CCC(C)CC2)c2c(C)c(C(=O)O)sc2n1	5	-3	24	20	35*	-6	20
O=C(O)c1ccc(COc2ccccc2Cl)cc1	-15	-12	-22	-4	3	0	.
c1cnc2ccc3ncccc3c2c1	-11	-2	-2	-9	-6	-8	.
SMILES	Jurkat NFkB inh	EBV LMP1 NFkB	MITF TRPM1 inh	Shn3 3UTR inh	697 NFkB inh	Gli-Sufu block	697 NFkB conf
Cc1cn(-c2cc(C(=O)Nc3ccc(C)c(NC(=O)C(=O)c4c[nH]c5ccccc45)c3)cc(C(F)(F)F)c2)cn1	9	-1	12	25	37*	4	-20
Cc1ccc(NC(=O)c2ccc3c(c2)OCCO3)cc1C	-84	29	7	0	-264	-151	-368
CCC(c1nnc(SCC(=O)NC2CCCCC2)n1Cc1ccccc1)N(C)C (stereo not drawn)	4	-7	5	-3	39*	-1	2
CCOc1ccc(OCc2cccc(C(=O)N/N=C/c3cccnc3)c2)cc1	41	75*	57	7	67*	-153	52*
CCCOc1ccccc1/C=C1\SC(N2CCCCC2)=NC1=O	-57	-38	2	-24	-300	-5	-287
CC1Oc2ccccc2C=C1/C=N/Nc1ccc(C(=O)O)cc1 (stereo not drawn)	-126	-13	-39	-1	-350	-104	-104
Cc1c(CCC(=O)N2CCC(C(=O)O)CC2)c(=O)oc2cc3oc4c(c3cc12)CCCC4	0	15	45	8	49*	6	47*
COc1ccc(OC)c(NC(=O)COC(=O)c2cc3c(s2)CCC3)c1	-18	6	-5	15	-9	5	.
COc1ccc(C(=O)Nc2cccc(NC(=O)c3ccc(OC)c(OC)c3)n2)cc1OC	41	19	-21	42	39*	-10	47*
O=S(=O)(NCC1CCCO1)c1cc(Cl)ccc1Cl (stereo not drawn)	9	0	-28	1	14	2	.
C=C(C)CN(CC)C(=O)Cn1cnc2c(oc3ccccc32)c1=O	-10	-5	-5	-15	26	-4	.
COc1ccc2sc(NC(=O)c3ccco3)nc2c1	-89	27	0	9	-281	-99	-238
CCOC(=O)/C(C#N)=C/c1cc(C)n(-c2ccc(Br)cc2)c1C	-15	.	.	.	0	.	.
COc1ccc(/C=C2\SC(=S)N(CCC(=O)Nc3cccc(O)c3)C2=O)cc1	0	6	-40	-24	47*	-25	54*
c1ccc(-c2noc(COc3ccc4c(c3)OCO4)n2)cc1	-95	-58	-95	-93	-131	3	.
O=C(NC(=S)Nc1ncccn1)c1ccccc1Cl	-7	-6	-20	-62	-30	-11	.
COc1ccc(OCc2cccc(C(=O)Nn3cc([N+](=O)[O-])cn3)c2)cc1	-11	83*	60	-26	93*	-176	83*
c1ccc(-c2cc(-c3nnco3)c3ccccc3n2)nc1	-9	2	-6	-17	10	-12	.
Cc1cc(C)nc(N/N=C/c2ccccc2OCc2ccc(Br)cc2)n1	-23	-19	-5	-15	-16	8	.
CCOC(=O)c1nc(NCc2ccccc2C)c2ccccc2n1	-2	2	-12	6	-58	4	.
CCOC(=O)Cn1c(=NC(=O)C2COc3ccccc3O2)sc2cc(S(N)(=O)=O)ccc21 (stereo not drawn)	1	-6	-10	-1	-1	5	.
Cc1ccccc1-c1nnc(SCC(=O)Nc2cccc(C)c2C)o1	-33	-2	-10	-1	37*	-16	14
CCC(=O)NC(c1ccc(OC)cc1)c1c(O)ccc2ccccc12 (stereo not drawn)	47	-6	23	-9	-3	-10	.

High-throughput results from PubChem BioAssay.
